Test results as given in PubChem BioAssay (NCI).
Compounds without any hit were thinned out: in the full panel of roughly 79,000, 15% have a hit. Unmarked numbers belong to inactive results. Active and inactive are the calls of the source. No stated cut-off is given here; in the data, active means growth inhibition above about 70%; inactive means the rest.

Columns and labels:
[1] = NCI Yeast Anticancer Drug Screen. Data for the rad50 strain (AID 155);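 further: 0% = growth of vehicle-only cultures of the same strain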; conditions: S. cerevisiae rad50 strain growth inhibition; at 50.0 µM; hits give high values
How it was run: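 Genetically altered yeast (DNA repair pathway); compound treatment; growth inhibition vs vehicle ctrl.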

[2] = NCI Yeast Anticancer Drug Screen. Data for the mec2-1 strain (AID 157); conditions: S. cerevisiae mec2-1 strain, at 50.0 µM, hits give high values
How it was run: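 Each compound was tested on mec2-1 yeast, a strain altered in DNA damage repair or cell cycle control. Growth inhibition is reported relative to vehicle.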

[3] = NCI Yeast Anticancer Drug Screen. Data for the sgs1 mgt1 strain (AID 161);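 further: 0% = growth of cultures given vehicle only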; conditions: S. cerevisiae sgs1 mgt1 strain, at 50.0 µM, hits give high values
How it was run: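 Test agents were incubated with a DNA-repair-mutant yeast strain. Growth was then read and compared against vehicle-treated controls.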

[4] = NCI Yeast Anticancer Drug Screen. Data for the cln2 rad14 strain (AID 165);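 further: 0% = growth equal to vehicle treated cultures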; conditions: S. cerevisiae cln2 rad14 strain, at 50.0 µM, hits give high values
How it was run: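 Test compounds were added to cln2 rad14 yeast cultures; inhibition of growth was then determined by comparison with vehicle treatment.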

[5] = NCI Yeast Anticancer Drug Screen. Data for the bub3 strain (AID 167); conditions: S. cerevisiae bub3 mutant strain, at 50.0 µM, hits give high values
How it was run: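 Yeast carrying a defined mutation is treated with each compound, and growth is compared with that of vehicle-exposed cells to give inhibition.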

[6] = NCI Yeast Anticancer Drug Screen. Data for the mlh1 rad18 strain (AID 175); conditions: S. cerevisiae mlh1 rad18 strain growth inhibition; at 50.0 µM; hits give high values
How it was run: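 Inhibition values reflect reduced growth of mutant yeast versus vehicle-treated controls following compound exposure; the mutations affect DNA damage repair.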

Row | Structure (SMILES) | growth inhibition [1] | growth inhibition [2] | growth inhibition [3] | growth inhibition [4] | growth inhibition [5] | growth inhibition [6]
1 | COc1cc2ccc3c4c(OC)cc5c(c4c[n+](C)c3c2cc1OC)OCO5 | 88% (active) | 91.3% (active) | 88.3% (active) | 88.7% (active) | 90% (active) | 87.2% (active)
2 | CCCOc1cc2c(cc1C(C)c1ccc(OCC)cc1)OCO2 (configuration not stated) | 36% | -25.8% | -9.3% | 0.9% | -26.8% | -49.8%
3 | N#C/C(=C/O)c1ccccc1 | 1.65% | 4.4% | -0.75% | 3.1% | 5.6% | -13.7%
4 | CCC(=C(c1ccc(OCc2ccccc2)cc1)c1ccc(OCc2ccccc2)cc1)c1ccc(OC)cc1 | 14.7% | -24.2% | 9.45% | -0.3% | -20.8% | -14.3%
5 | O=C1C(=Cc2cccc(O)c2)N=C(c2ccccc2)N1n1c(-c2ccccc2)nc2ccccc2c1=O | -14.3% | 5.15% | 25.8% | 14.7% | -1.75% | 11.9%
6 | O=C1NC(=S)S/C1=C\c1ccncc1 | 12.4% | -7.4% | -10.4% | 0.9% | 0.05% | -19.1%
7 | Nc1nc(N)nc(-c2ccc([N+](=O)[O-])o2)n1 | 41.8% | 10.8% | 29.9% | 20.8% | 12.2% | 41.6%
8 | CC1(C)Cc2c(oc3ncnc(N)c23)CS1 | -10.3% | -14.1% | -8.8% | -4.75% | -4.65% | 9.2%
9 | C1CCC2(CC1)OCCO2 | -0.75% | -37.9% | -20.8% | 1.3% | -7.85% | 0.6%
10 | Cc1occ(Br)c(=O)c1O | 12.9% | 12.3% | 17.5% | 25.8% | -0.85% | 15.2%
11 | O=C(NC(Nc1ccc(F)c(Cl)c1)(C(F)(F)F)C(F)(F)F)OCc1ccccc1 | -1.35% | -1.05% | -23.1% | 3.1% | -5.5% | 24.3%
12 | C=CCNC(=S)NNC(=S)NCC=C | 9.55% | 34.1% | 10.4% | 3.6% | -16.4% | 22.2%
13 | O=C(CCc1ccccc1)n1cccc1CO | -10.1% | -21.1% | -6.85% | 17.9% | 16.2% | 1.35%
14 | COC(=O)C(=O)C(C(=O)C=C(C)C)c1nc2n(c1O)C(=N)N=N2 (configuration not stated) | 13.2% | 20.9% | 14.3% | -1.75% | 13.1% | 17.4%
15 | NS(=O)(=O)c1ccccc1 | 25.2% | 18.9% | 7.95% | -28.4% | 12.4% | 15.4%
16 | O=C1C2CCCCC2C(=O)N1O (configuration not stated) | 60.1% | -1.5% | 18.8% | 16.6% | 1.45% | 9.25%
17 | Cc1cc([N+](=O)[O-])ccc1NC(=O)C(Br)C(Br)C(=O)O (configuration not stated) | 31.1% | 64.5% | 75.9% (active) | 15.8% | 75.8% (active) | 49.1%
18 | Nc1cccc2nsnc12 | 3% | -36.6% | -42.2% | 30.1% | -5.05% | -15.7%
19 | CN(C)CCNc1ccc(NCCN(C)C)c2c1C(=O)c1ncsc1C2=O | -8.15% | -0.8% | 14.2% | 8.35% | 2.1% | -16.8%
20 | CCS(=O)(=O)c1ccc(NC(=O)OCc2ccccc2)cc1 | 12.1% | 23.4% | 22.4% | -4.4% | 25.5% | -2.4%
21 | NCC1(N2CCOCC2)C2CCCC21CNc1ccccc1 (configuration not stated) | -37.2% | -46.1% | -16% | -4.65% | -35.1% | -21%

Row | Structure (SMILES) | growth inhibition [1] | growth inhibition [2] | growth inhibition [3] | growth inhibition [4] | growth inhibition [5] | growth inhibition [6]
22 | COC(=O)c1ccccc1/C=C1\Cc2ccc3c(c2C1=O)CCCC3 | -30.9% | -52.6% | -18.9% | -7.4% | 5.6% | -25.2%
23 | CCOC(=O)CCc1c(C)c2c(O)cc(O)cc2oc1=O | 3.25% | -3.5% | -19.5% | 8.3% | -42.9% | 20.7%
24 | NC(=O)C1CCN(S(=O)(=O)c2ccccc2)CC1 | -0.85% | -9.1% | 8.55% | -37.6% | -1.5% | -18.4%
25 | CCOC(=O)C(Cc1ccc(OCc2ccccc2)c(OCc2ccccc2)c1)(NC=O)C(=O)OCC | 36.6% | -1.6% | 19.8% | -14.8% | -9.9% | 9%
26 | COc1ccc(CC(C)=C(C#N)C#N)cc1OC | -10.8% | -2.45% | -8.25% | 11.8% | -0.05% | -17.3%
27 | Cc1cc2nc(CCC(=O)O)c(=O)[nH]c2cc1C | -22.4% | -24.6% | -4.05% | 13.8% | -24% | -28.8%
28 | O=C1C(=O)C(c2ccccc2)S(=O)(=O)C1c1ccccc1 (configuration not stated) | -5.3% | -5.05% | -6.3% | 4.3% | 7.55% | 14.6%
29 | O=C1/C(=C/c2ccccc2)CC/C1=C\c1ccccc1 | 5.35% | 17.6% | 31.8% | 20.2% | 19.8% | 3.85%
30 | CCNC(=O)c1ccccc1C(=O)c1ccccc1 | -4.55% | 1.2% | 6.55% | 12.8% | -0.75% | 11.5%
31 | COc1ccc2[nH]c3c(c2c1)[C@H](c1ccccc1)C[C@@H]1C(=O)N(c2ccccc2)C(=O)[C@H]31 | -5.25% | -6.65% | 1.75% | 0.65% | -8.9% | -7.95%
32 | C=CCNC(=O)CS(=O)(=O)c1ccc(C)cc1 | 0.1% | -10.3% | -0.35% | 15.3% | 3.05% | 10.6%
33 | COc1ccc2nc(NC(=O)C(=O)C(C#N)c3ccc(CC#N)cc3)sc2c1 (configuration not stated) | -4.3% | 11.4% | 4.5% | -4.85% | 0.15% | -5.75%
34 | C#CCCC#C | -4.4% | -17.3% | 8.4% | 6% | -16.1% | -5.8%
35 | Cn1c(N)c(NC(=S)NCC2CCCCC2)c(=O)n(C)c1=O | -2.8% | -5% | -1.2% | -9.6% | -3.6% | 1.5%
36 | C/C=C(/C)c1ccccc1 | -5.1% | 1.8% | -1.1% | 10.4% | 4.55% | 24.6%
37 | Cc1cc(C)nc(NC(=O)c2cc(C(=O)O)c(C(=O)Nc3cc(C)cc(C)n3)cc2C(=O)O)c1 | -20.3% | -3.1% | -18.8% | -27.6% | 3.25% | -23.9%
38 | Cc1cccc(C(C)C)c1NC(=O)C(=O)C(C#N)c1ccc(CC#N)cc1 (configuration not stated) | -27.9% | 2.4% | 17.9% | -40% | 1.55% | 14.2%
39 | Cc1cccc(C)c1NN | 23.2% | -4.15% | 11.8% | -12.7% | -11.5% | 24.2%
40 | CC(=O)[C@H]1CC[C@H]2[C@@H]3CC(=O)C4=CC(=O)CC[C@]4(C)[C@H]3C(=O)C[C@]12C | 11.3% | -12.2% | 11.2% | -25.6% | 0.45% | -4.9%
41 | CSCC[C@H]1C(=O)N=C(N)N1C(=O)OCc1ccccc1 | -5.7% | 3.85% | 3.6% | -9.6% | -2.75% | 12.8%
42 | O=[N+]([O-])c1ccc(Sc2c3ccccc3nc3cc(Cl)ccc23)cc1 | -32.2% | -18.3% | -18.5% | 9.3% | -20.3% | -28.9%
